In the library only some 10% were active in any assay of this set; here they are far more common.
Six1-Eya2 blk: Six1/Eya2 interaction inhibition. AlphaScreen GST-Six1/His-Eya2 binding, biochemical; active compounds read low. activity change, % (test concentration not listed). actives 0.56% (n = 360,000). AID 651725; in the data active means activity change below about -65%; inconclusive means mostly about -30% to -63%; further: on the % scale 0 is the no-effect control and ±100 the full control effect
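AlphaScreen with GST-Six1 and His-Eya2 (5X mix: 250 nM and 500 nM), glutathione donor and nickel acceptor beads; buffer 50 mM Tris pH 8.0, 300 mM NaCl, 1 mM TCEP; 1 h at 37 C in the dark.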
CtBP-E1A inh: CtBP/E1A binding inhibition; AlphaScreen GST-E1A/His-CtBP binding, 1536-well; active compounds read low; activity change, % (no concentration beside the values); actives 0.49% (n = 340,000); AID 651724; in the data active means activity change below about -65%; inconclusive means mostly about -30% to -63%; further: on the % scale 0 is the no-effect control and ±100 the full control effect
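Protein mix (5X: 125 nM each GST-E1A, His-CtBP) was incubated with pinned compound 2 h at 37 deg C in dark, in 50 mM Tris pH 8.0 buffer with 300 mM NaCl. Glutathione donor and nickel acceptor beads followed; AlphaScreen signal read after 1 h.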
BAZ2B inh: inhibitors of human BAZ2B bromodomain | actives 4.4% (n = 360,000) | AID 504333 | Q9UIF8 | AlphaScreen BAZ2B-H3K14Ac peptide displacement | Potency, µM (highest dose often 114 µM), without a hit: at the highest dose activity change, negative = inhibition, hits mostly inhibitors; further: potency means the concentration at half of the fitted maximal effect; on the % scale 0 is the no-effect control and ±100 the full control effect; nearly all actives have a fitted effect of over 60% in size
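BAZ2B (50 nM) with biotin-H3(5-23)K14Ac peptide (50 nM) in PBS pH 7.4, 0.01% Tween-20, preformed 30 min, then compound 30 min at room temperature; top concentration 110uM. AlphaScreen streptavidin donor/nickel chelate acceptor beads (10 ug/mL final), 20 min dark, signal read.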
HP1b binding inh: blocks HP1-beta chromodomain binding to methylated histone tails. P83916. AlphaScreen HP1-beta / biotin-H3K9me3 peptide binding. Potency, µM (highest dose often 114 µM), for inactives: at the top dose activity change, negative = inhibition, usual class: inhibitors. actives 0.56% (n = 390,000). AID 540317; further: potency means the concentration at half of the fitted maximal effect; nearly all actives have a fitted effect of over 70% in size
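HP1-beta protein (50 nM final) preincubated 30 min at room temperature with biotinylated H3(1-18)K9me3 peptide (50 nM) in PBS pH 7.4, 0.01% Tween-20, then compound added for 30 min. AlphaScreen streptavidin donor/nickel chelate acceptor beads (10 ug/mL final), 30 min dark, luminescence read.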
G9a block: G9a (human) methyltransferase inhibition; Q96KQ7; G9a H3K9 monomethylation, AlphaScreen, 2 h; Potency, µM (highest dose often 102 µM), inactives show top-dose activity, negative = inhibition, actives largely listed as inhibitors; actives 8.8% (n = 350,000); AID 504332; further: potency means the concentration at half of the fitted maximal effect; on the % scale 0 is the no-effect control and ±100 the full control effect; nearly all actives have a fitted effect of over 75% in size
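Signal arises when biotinylated H3K9 peptide, once monomethylated, bridges streptavidin donor and antibody-captured acceptor beads. Enzyme at 20 nM was preincubated 15 min with test compounds; peptide 500 nM and SAM 20 uM then reacted for 2 h.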
JMJD2A Tudor: inhibitors of human JMJD2A Tudor domain; Potency, µM (doses to about 114 µM), for inactives: at the highest dose activity change, negative = inhibition, actives largely listed as inhibitors; actives 4.4% (n = 390,000); AlphaScreen JMJD2A-Tudor / H3K4me3 peptide binding; AID 504339; O75164; further: potency means the concentration at half of the fitted maximal effect; on the % scale 0 is the no-effect control and ±100 the full control effect; nearly all actives have a fitted effect of over 50% in size
Target sequence (O75164 whole entry, looked up, the tested form may be a part): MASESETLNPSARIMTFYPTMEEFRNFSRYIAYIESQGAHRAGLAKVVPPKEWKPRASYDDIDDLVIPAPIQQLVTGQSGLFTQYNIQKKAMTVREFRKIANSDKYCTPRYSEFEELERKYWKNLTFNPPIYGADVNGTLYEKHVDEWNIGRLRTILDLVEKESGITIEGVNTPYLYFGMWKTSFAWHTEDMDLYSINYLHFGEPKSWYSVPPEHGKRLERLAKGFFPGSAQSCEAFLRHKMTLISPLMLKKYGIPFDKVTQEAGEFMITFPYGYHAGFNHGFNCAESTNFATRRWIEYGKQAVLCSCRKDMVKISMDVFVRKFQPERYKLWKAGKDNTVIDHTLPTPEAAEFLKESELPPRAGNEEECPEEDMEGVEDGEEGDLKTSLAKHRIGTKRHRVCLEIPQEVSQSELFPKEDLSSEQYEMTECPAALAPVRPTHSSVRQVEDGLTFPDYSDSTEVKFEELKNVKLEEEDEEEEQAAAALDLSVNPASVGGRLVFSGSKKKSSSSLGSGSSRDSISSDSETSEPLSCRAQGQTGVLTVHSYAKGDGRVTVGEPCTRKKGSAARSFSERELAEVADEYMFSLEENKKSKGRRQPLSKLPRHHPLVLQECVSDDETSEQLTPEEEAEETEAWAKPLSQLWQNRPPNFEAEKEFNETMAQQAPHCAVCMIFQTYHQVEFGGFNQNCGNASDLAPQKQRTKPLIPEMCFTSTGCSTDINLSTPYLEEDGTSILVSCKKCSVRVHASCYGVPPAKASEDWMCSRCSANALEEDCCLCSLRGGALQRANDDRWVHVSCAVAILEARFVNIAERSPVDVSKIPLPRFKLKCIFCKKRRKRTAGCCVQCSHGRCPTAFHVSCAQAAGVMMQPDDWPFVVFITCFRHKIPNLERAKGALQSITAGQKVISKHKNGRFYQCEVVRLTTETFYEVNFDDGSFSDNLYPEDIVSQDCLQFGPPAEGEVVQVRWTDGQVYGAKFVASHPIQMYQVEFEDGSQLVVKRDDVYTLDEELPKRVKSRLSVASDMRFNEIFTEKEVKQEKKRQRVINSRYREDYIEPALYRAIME
* marks the source's active call; other numbers are inactive results; ? = inconclusive; nt = no result shown; [ ] = dose if it differs, or a comment. Unless noted, the call rests on the fitted dose curve; in most records, active means well fitted inhibition curve with a large enough effect; inconclusive means small, poorly fitted or top-dose-only effect; inactive means no such curve, though single readings can be large or run the other way.

SMILES	Six1-Eya2 blk	CtBP-E1A inh	BAZ2B inh	HP1b binding inh	G9a block	JMJD2A Tudor
CC1CCc2[nH]c3ccc(C(=O)NCC4CCCO4)cc3c2C1 (stereo not drawn)	-5.4	-5.7	-38.1%	?	44.7µM*	?
COc1cccc(-c2nc(CS(=O)CC(=O)NCc3ccccc3Cl)c(C)o2)c1 (stereo not drawn)	2.9	0.7	-36.7%	18.9%	35.5µM*	-18.1%
CC1Cc2cc(/C(O)=C3/C(=O)C(=O)N(CCCn4ccnc4)C3c3ccc(F)cc3)ccc2O1 (stereo not drawn)	-5.2	-2.1	-24.0%[57.1 µM]	39.8%	44.7µM*	-24.4%
O=C(CSc1nc2nccnc2c(=O)n1CCc1c[nH]c2ccccc12)Nc1ccc(F)cc1	nt	nt	-5.0%	9.8%	9.1%[59 µM]	-17.1%
CCCC(=O)NC(c1ccccc1Cl)c1ccc2cccnc2c1O (stereo not drawn)	-84.9*	?	-34.3%	40.5%	41.0%	-27.4%
CC1CN(CCCOc2ccc([N+](=O)[O-])cc2)CC(C)O1 (stereo not drawn)	6.9	-6.9	-8.8%	?	10µM*	14.1µM*
O=C(NCCCn1ccnc1)/C(=C\c1cccs1)NC(=O)c1ccccc1	8.5	16.9	-3.3%	15.4%	-3.7%	-18.1%
CN(C)CCNC(=O)c1c(O)c2c([nH]c1=O)CCCC2	2.1	3.2	-34.6%	2.5%	-12.6%[12.7 µM]	-13.2%
CCOC(=O)C1=C(CN2CCC(C(=O)OCC)CC2)NC(=O)NC1c1ccc(Cl)cc1 (stereo not drawn)	nt	nt	nt	15.9%	-41.9%[59 µM]	-33.7%
CCCCc1nn2c(=O)cc(COC(=O)c3ccc(NC(=O)CCc4ccccc4)cc3)nc2s1	nt	nt	-0.2%	18.8%	3.4%[59 µM]	-29.5%
Cc1cc(NC(=O)c2coc(=O)c(Br)c2)ccc1C(C)C	-1.2	1.8	12.8%	28.8%	50.1µM*	-8.2%
COc1ccc(CCNc2cc(=O)[nH]c(N)n2)cc1	-69.2*	-80.1*	?	66.7%	-33.7%[59 µM]	-29.8%
CC(C)c1ccc(/C=C(\c2nc3ccccc3[nH]2)S(=O)(=O)c2ccccc2)cc1	2.2	-0.6	-31.3%	-0.2%	6.4%[59 µM]	-14.1%
CC(NC(=O)CN1c2cccc3cccc(c23)S1(=O)=O)c1ccc(S(N)(=O)=O)cc1 (stereo not drawn)	-2.7	-7.5	-11.6%	-7.7%	-33.7%[59 µM]	-25.5%
COc1ccc(N(C(=O)/C=C\C(=O)Nc2ccc(Cl)cc2)C(C(=O)NCc2ccco2)c2ccc(C)cc2)cc1 (stereo not drawn)	nt	nt	?	19.1%	11.2µM*	-33.6%
Cc1ccsc1/C=N/N=C/c1sccc1C	-3.8	nt	-30.9%	12.4%	3.8%[0.501 µM]	-14.3%
CCOc1ccccc1NC(=O)/C(C#N)=C/c1c(C)nn(-c2ccccc2)c1Cl	3.1	4.8	-3.2%	12.0%	2.2%[59 µM]	44.7µM*
CCc1ccccc1N1CSC2=C(C#N)C(c3ccccc3F)CC(=O)N2C1 (stereo not drawn)	-3.8	9.4	56.2µM*	?	0.794µM*	22.4µM*
O=[N+]([O-])c1ccccc1S(=O)(=O)N1CCN(c2ccccc2)CC1	8.2	nt	?	5.0%	2.6%	?
c1ccc(-c2nc3nonc3nc2-c2ccccc2)cc1	-26.3	?	28.2µM*	?	14.1µM*	39.8µM*
O=C(CSc1oc(-c2ccco2)nc1S(=O)(=O)c1ccc(Cl)cc1)NCC1CCCO1 (stereo not drawn)	-2.8	2.3	-0.8%	2.3%	44.7µM*	?
O=C1/C(=C/c2cccnc2)Oc2cc(OS(=O)(=O)c3ccc(Cl)cc3)ccc21	2.3	8.4	?	14.2%	-16.9%	-14.7%
CCOc1ccc(C(=O)c2cn(CC(=O)Nc3cc(OC)cc(OC)c3)c3ccc(F)cc3c2=O)cc1	nt	nt	89.1µM*	25.8%	?	-33.4%
Cc1ccccc1C(=O)OCCN(C)Cc1ccccc1	8.9	6.8	-22.4%	56.6%	-23.7%	3.5%
Cc1ccc(-c2csc(NC(=O)c3ccc4c(=O)n5c(nc4c3)CCCCC5)n2)cc1	4.8	-0.2	10.0%	15.1%	1.3%	-9.5%
SMILES	Six1-Eya2 blk	CtBP-E1A inh	BAZ2B inh	HP1b binding inh	G9a block	JMJD2A Tudor
O=C(NCCc1c[nH]c2ccccc12)C1CCCN(S(=O)(=O)c2ccccc2)C1 (stereo not drawn)	-10.9	-11.0	-10.7%	5.0%	11.3%	-25.0%
Cc1noc(NS(=O)(=O)c2ccc(N/C=C\C(=O)c3ccc(F)cc3)cc2)c1C	-12.7	3.3	?	0.4%	nt	-19.5%[57.1 µM]
O=C(C#Cc1ccccc1)c1ccco1	1.9	5.3	1.6%	53.9%	39.8µM*	-5.3%
CCN1CCN(C(c2cccc(F)c2)c2c(O)cc(C)n(CCOC)c2=O)CC1 (stereo not drawn)	nt	nt	-2.7%	37.8%[57 µM]	?	-17.9%
CN(C)Cc1cc(O)c(CN(C)C)cc1O	?	nt	22.4µM*	?	1.41µM*	0.794µM*
Cc1ccccc1NC(=O)c1ccc(S(=O)(=O)N(C)C)cc1	4.2	4.5	0.2%	50.5%	14.7%[59 µM]	-11.0%
O=C(c1cccs1)n1cc(C(=S)N2CCOCC2)c2ccccc21	-12.7	-9.9	?	2.1%	28.2µM*	?
Cc1ccc(NC(=O)COC(=O)/C=C/c2cccc(Cl)c2)cc1S(=O)(=O)N1CCOCC1	-10.5	?	7.1%	19.1%	39.8µM*	-21.8%
COc1ccc(CC(=O)N2CCN(c3ccccc3F)CC2)cc1OC	1.6	3.8	-1.4%	32.5%	25.1%[59 µM]	0.0%
Cc1ccc(S(=O)(=O)N2CCCCC2)cc1C(=O)NCCCN1CCOCC1	1.2	-2.3	-16.5%	20.8%	-5.2%	-2.9%
CN(C)c1ccc(NC(=O)c2ccc(COc3cccc(Cl)c3)o2)cc1	-71.5*	?	10µM*	?	?	12.6µM*
CCc1cc(=O)[nH]c(-n2[nH]c(-c3ccccc3)cc2=O)n1	-6.8	-9.8	-0.5%	30.0%	-3.8%	-9.7%
Cn1c(=O)c(C(=O)CN2CCN(Cc3ccc4c(c3)OCO4)CC2)c(N)n(Cc2ccccc2)c1=O	0.8	nt	-14.7%	21.2%	3.6%	-15.6%
COc1cc(/C=C2\SC(=O)N(Cc3ccc(Cl)cc3)C2=O)cc([N+](=O)[O-])c1O	-4.7	-3.3	15.8µM*	12.6µM*	-116.3%[59 µM]	8.91µM*
Cc1ccc(NC2=C(NC(=O)c3ccccc3)C(=O)c3ccccc3C2=O)cc1Cl	-66.4*	-0.5	14.1µM*	44.7µM*	2.24µM*	14.1µM*
O=C(Nc1c2c(nn1-c1ccccc1)CS(=O)(=O)C2)c1ccccc1Br	-3.4	6.6	-3.5%	27.1%	22.7%	-2.8%
CCCNc1nc2ccccc2c(=O)[nH]1	-2.3	1.0	4.2%	1.7%	7.8%	-2.1%
CNCC(=O)NCC(=O)N[C@@H](Cc1ccccc1)C(=O)N[C@@H](CC(C)C)C(=O)O	nt	nt	nt	nt	9.1%[59 µM]	nt
